# PMC4336329 (PLoS ONE, 2015)
# About 14,000 (4.5%) of roughly 310,000 compounds showed an effect of 50% or more. The effect is printed as a negative number. This excerpt belongs to a sample that is enriched for strong results.
# Target: human ether-à-go-go-related gene (hERG) potassium channel (human, UniProt Q12809)
# Assay: primary screen, population patch clamp on CHO cells stably expressing hERG; higher = less effect of the substance
# 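Further: peak tail current of the secondary pulse compared with the same well before compound.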
# human ether-à-go-go-related gene (hERG) potassium channel, sequence (Q12809 whole entry, looked up): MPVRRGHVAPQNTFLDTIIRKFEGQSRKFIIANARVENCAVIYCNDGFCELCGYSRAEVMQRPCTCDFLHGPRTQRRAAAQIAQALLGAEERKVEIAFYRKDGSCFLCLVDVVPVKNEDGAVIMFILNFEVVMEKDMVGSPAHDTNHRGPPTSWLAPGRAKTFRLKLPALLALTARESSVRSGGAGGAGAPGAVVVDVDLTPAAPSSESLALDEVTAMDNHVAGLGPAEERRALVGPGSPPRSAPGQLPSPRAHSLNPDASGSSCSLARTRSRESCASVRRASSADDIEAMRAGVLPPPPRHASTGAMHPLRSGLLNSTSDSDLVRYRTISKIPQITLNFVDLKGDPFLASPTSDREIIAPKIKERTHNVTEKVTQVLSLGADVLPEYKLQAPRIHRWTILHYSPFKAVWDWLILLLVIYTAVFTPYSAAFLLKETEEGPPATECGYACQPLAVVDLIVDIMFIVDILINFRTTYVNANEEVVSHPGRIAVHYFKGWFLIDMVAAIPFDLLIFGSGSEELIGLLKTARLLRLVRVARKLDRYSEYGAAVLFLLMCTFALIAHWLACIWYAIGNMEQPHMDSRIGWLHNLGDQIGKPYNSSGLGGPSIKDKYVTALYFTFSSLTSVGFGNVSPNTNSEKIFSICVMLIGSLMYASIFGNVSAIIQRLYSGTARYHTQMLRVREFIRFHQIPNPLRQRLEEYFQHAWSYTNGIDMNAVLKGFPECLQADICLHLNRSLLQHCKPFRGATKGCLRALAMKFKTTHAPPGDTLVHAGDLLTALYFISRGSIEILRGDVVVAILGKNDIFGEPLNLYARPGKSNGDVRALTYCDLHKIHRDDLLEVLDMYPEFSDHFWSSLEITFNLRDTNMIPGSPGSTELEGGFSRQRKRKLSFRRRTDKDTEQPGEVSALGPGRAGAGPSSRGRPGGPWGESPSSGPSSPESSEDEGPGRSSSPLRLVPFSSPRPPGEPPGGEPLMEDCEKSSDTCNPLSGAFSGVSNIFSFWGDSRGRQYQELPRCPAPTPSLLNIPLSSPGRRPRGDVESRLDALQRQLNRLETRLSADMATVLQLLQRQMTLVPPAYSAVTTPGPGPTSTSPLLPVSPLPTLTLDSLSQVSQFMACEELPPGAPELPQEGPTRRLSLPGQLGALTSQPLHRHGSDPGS
row,Compound,"hERG current change (%, negative = inhibition) at 10uM"
1,FC(F)(F)c1cccc(-c2nnc(-c3ccccc3)c(N3CCOCC3)n2)c1,-19.7%
2,COc1ccc(C(C(=O)Nc2ccc(F)cc2)N(C(=O)Cn2nnc3ccccc32)C2CC2)cc1 (stereo not shown),-45.6%
3,CCN(CC)CCCN=Cc1c(O)n(-c2ccc(C)cc2)c(=O)c2ccccc12,-5.54%
4,CC(=O)N1CCc2cc(Br)cc(S(=O)(=O)NCc3ccc(Cl)cc3)c21,-58.6%
5,CCOC(=O)C1(CC2CC2)CCN(Cc2cnc(N(C)C)s2)CC1,-22.1%
6,CS(=O)(=O)NNC(=O)Cn1nnc(-c2ccc(OCc3ccccc3Cl)cc2)n1,18%
7,O=C1CC(N(Cc2cccs2)C(=O)Nc2ccccc2)C(=O)N1c1ccc(Cl)cc1 (stereo not shown),-22.6%
8,CCOc1cc(S(=O)(=O)NCC2OCCc3ccccc32)c(OCC)cc1-n1cnnn1 (stereo not shown),-21.5%
9,CC1CCCCC1NC(=O)Cn1c(CN2CCCCC2)nc2ccccc2c1=O (stereo not shown),-24.6%
10,Cc1cc(-n2c(C)cc(C(=O)CSc3nncn3C(C)C)c2C)no1,9.21%
11,Cc1ccccc1COc1ccc(-c2nn[nH]n2)cc1,13%
12,COc1ccc(C2(c3ccc(O)cc3O)CC(c3ccccc3Cl)NC(=S)N2)cc1 (stereo not shown),-15%
13,O=C(c1ccco1)N1CCc2ccccc21,-3.68%
14,O=C(c1ccc(C(F)(F)F)cc1)C1CCCN(C2CCSCC2)C1 (stereo not shown),-71.2%
15,O=C(CCC(=O)N1CCN(c2cccc(Cl)c2)CC1)N1CCN(c2ccccc2)CC1,-55.6%
16,COc1ccc(CNc2cccc(C)n2)c(O)c1,-3.24%
17,C/C(=N\NC(=O)Cc1ccccc1)c1cccnc1,15.3%
18,O=C(C1CC(=O)N(c2ccc(Cl)cc2)C1)N1CCCCCC1 (stereo not shown),-8.92%
19,Cc1ccccc1NC(=O)CNC(=O)Cc1cccc2ccccc12,1.16%
20,Cc1cccc(NC(=O)c2cc3c(=O)n4ccccc4nc3n(CC(C)C)c2=N)c1,-78%
21,c1ccc2c(N3CCOCC3)nc(-c3ccncc3)nc2c1,-31.3%
22,O=C1CC2(CCCCCC2)Oc2ccc(Cl)cc21,9.01%
23,CCOc1cc(S(=O)(=O)n2cnc(C)c2)ccc1Cl,-8.24%
24,CN(C)CCCN(C(=O)c1ccc(S(=O)(=O)N2CCCc3ccccc32)cc1)c1nc2ccc(F)cc2s1.Cl,-17.1%

row,Compound,"hERG current change (%, negative = inhibition) at 10uM"
1,COc1ccc(-c2nc3ccccc3c(=O)n2CCOc2cccc(C)c2C)cc1,15%
2,Cc1ccc(S(=O)(=O)N2CCCCC2)c2nsnc12,-54.9%
3,Cc1cc(OCC(=O)c2ccc(C(F)(F)F)cc2)n2cnnc2n1,5.8%
4,Nc1nc(CN2CCN(c3ccccc3F)CC2)nc(N2CCCc3ccccc32)n1,-11.7%
5,c1ccc2c(c1)OCC(CNc1ncnc3sccc13)O2 (stereo not shown),-20.9%
6,COc1ccc(C(=O)N(CCc2ccccc2)Cc2cccs2)c(OC)c1,-15.9%
7,CCOC(=O)CSc1nc2c(c(=O)n1-c1ccc(OC)cc1)SCC2,-9.55%
8,NC1=NC[C@H](Cc2ccc(O)cc2)N1CCCCC1CCCCC1,-50.2%
9,CC(=O)Nc1ccc(S(=O)(=O)NCC2CCC(C(=O)N3CC(C)CC(C)C3)CC2)cc1 (stereo not shown),5.39%
10,COc1cc(/C=N/NS(=O)(=O)c2ccc(C)c([N+](=O)[O-])c2)cc([N+](=O)[O-])c1O,18.1%
11,CC1CCCCC1NC(=O)CSc1ccc([N+](=O)[O-])cc1 (stereo not shown),-52.6%
12,CC(=O)N1CCC2(CC1)C/C(=N\NC(=S)Nc1ccc(C)cc1)c1cc(O)ccc1O2,-70.8%
13,C/C(=N/NC(=O)c1ccc(Br)o1)c1cccc(NC(=O)c2ccc(F)cc2)c1,-58.9%
14,COc1ccccc1C(CNC(=O)C(C)(C)Oc1ccc(Cl)cc1)N1CCCC1 (stereo not shown),-45.1%
15,O=C(NCc1ccccc1)c1ccc(N2CCC3(CC2)CC(c2ccccc2)=NO3)c([N+](=O)[O-])c1,5.28%
16,Cc1cccn2c(=O)c3cc(C(=O)NCCCOC(C)C)sc3nc12,-6.24%
17,COc1ccc(CNC(=O)COC(=O)c2ccc(OCc3c(C)noc3C)cc2)cc1OC,13.8%
18,Cc1ccc(NC(=O)C(c2ccccc2)N2CCN(CC(=O)N3CCOCC3)CC2)cc1 (stereo not shown),-43%
19,Cc1ccc(S(=O)(=O)/N=C(\Sc2ccccc2)c2ccccc2)cc1,14.1%
20,CC(=O)Nc1cc(NC(=O)C2C3C=CC(C3)C2C(=O)O)ccc1Cl (stereo not shown),14.5%
21,Cc1ccc(C)c(C(=O)CC2(O)C(=O)N(C)c3ccccc32)c1 (stereo not shown),8.85%
22,CCC(c1nnnn1CCOC)N1CCN(c2nc3ccccc3s2)CC1 (stereo not shown),-34.7%
23,Cc1ccc(NC(=S)NCC2CCN(C(C)c3ccccc3)C2)cc1 (stereo not shown),-57.5%
24,COc1ccc(NC(C)(C)c2nnnn2-c2c(C)cccc2C)cc1,-4.2%

row,Compound,"hERG current change (%, negative = inhibition) at 10uM"
1,Cc1ccc(OCCOCCN2CCCCC2)c([N+](=O)[O-])c1.O=C(O)C(=O)O,-37.5%
2,O=C(CN1CCN(C(=O)C2CCCO2)CC1)Nc1cc(C(F)(F)F)ccc1Cl (stereo not shown),-45.8%
3,CCN1CCN(c2ncnc3sc(C)c(-c4ccccc4)c23)CC1,-57.1%
4,CCn1cc(C(=O)N2CCN(c3cccc(Cl)c3)CC2)c2cc(OC)c(OC)cc2c1=O,-64.8%
5,Cl.Clc1cccc(Nc2nc(N3CCOCC3)nc(N3CCOCC3)n2)c1,16.9%
6,O=C(CN(Cc1ccc2c(c1)OCO2)C(=O)CNC(=O)c1ccco1)NC1CCCCC1,-7.83%
7,O=C(NC1CCN(Cc2ccc3ccccc3c2)CC1)c1ccccc1,-66.3%
8,Cc1ccc(CN2CCN(/N=C\C=C\c3ccccc3)CC2)cc1,-72.2%
9,CCCCC1CC(C)(C(=O)CSc2nc3ccccc3s2)OC1=O (stereo not shown),-0.178%
10,Cc1ccc(NC(=O)CCNS(=O)(=O)c2ccc3[nH]c(=O)oc3c2)cc1C,9.43%
11,CCOc1ccc(CNC(=O)c2ccc(Sc3ccc(C)cc3)c(NC(C)=O)c2)cc1,-4.85%
12,COc1ccc(Cl)c2sc(N(CCN(C)C)C(=O)c3ccc4c(c3)OCCO4)nc12.Cl,-29.2%
13,COc1ccccc1Nc1nc(N)nc(CN2CCN(c3ccccc3F)CC2)n1,-35.9%
14,O=C(NCCSc1ccccc1)c1ccc(Br)cc1,13.5%
15,COc1ccc(-c2nc(C#N)c(NCC3CCCO3)o2)cc1OC (stereo not shown),6.28%
16,O=C(OC(C(=O)NC1CCCC1)c1ccccn1)c1cccs1 (stereo not shown),-3.4%
17,O=C(Nc1ccccc1N1CCN(C(=O)c2ccccc2)CC1)c1ccco1,-74.2%
18,OCCCNc1ncnc2sc3c(c12)CCN(Cc1ccccc1)C3,-37.9%
19,O=S(=O)(c1ccc(Cl)cc1Cl)N1CCCC1c1cccnc1 (stereo not shown),7.32%
20,CC(C)Cn1c(N)c(C(=O)COC(=O)c2ccc([N+](=O)[O-])o2)c(=O)n(C)c1=O,-69.5%
21,COc1ccccc1N1CCN(C(=O)C2CC2)CC1,20%
22,CN(Cc1ccccc1)C(=O)c1nc2ccccn2c1CNCCOc1cccnc1,-31%
23,Oc1ccc(-c2[nH]ncc2-c2cccc3cccnc23)c(O)c1,32.1%
24,CN(C)CCNc1nc2sc3c(c2c(=O)n1-c1ccc(F)cc1)CCCCC3,-33.3%

row,Compound,"hERG current change (%, negative = inhibition) at 10uM"
1,Cc1ccccc1CCNC(=O)C1CCC(=O)N(Cc2ccc(Cl)cc2)C1 (stereo not shown),-33.4%
2,COc1ccc(OC)c(NC(=O)COC(=O)Cn2nnc(-c3ccccc3)n2)c1,2.66%
3,CCN(C(=O)COC(=O)c1ccc2ccccc2c1)c1c(N)n(Cc2ccccc2)c(=O)[nH]c1=O,14.1%
4,CCOc1ccc(N(CC(=O)NCCc2ccc(OC)cc2)S(C)(=O)=O)cc1,-0.0301%
5,O=C(NCc1ccc2c(c1)OCO2)c1ccc(Br)cc1,-19.8%
6,CC(=O)c1cccc(NC(=O)C2CCN(C(=O)c3ccccc3Cl)CC2)c1,-0.359%
7,COc1ccc2nc(/C=N/NC(=O)[C@H](CCSC)NC(=O)OC(C)(C)C)ccc2c1,-59.7%
8,COc1ccc(C2c3ccc4ccccc4c3Oc3ncn4nc(Cc5ccccc5)nc4c32)cc1OC (stereo not shown),13.2%
9,Cn1nc(C(=O)N2CCN(S(=O)(=O)/C=C/c3ccccc3)CC2)c2ccccc2c1=O,-65.1%
10,Cc1cc(C)c(N=C2SCC(=O)N2Cc2ccco2)c(C)c1,-14%
11,Fc1ccc(NC(=S)NC2CC3CCC(C2)N3Cc2ccco2)cc1 (stereo not shown),-12.6%
12,CCCNCc1cc(OC)c(OCC(=O)NCCc2ccccc2)cc1Br,-38.1%
13,CCCCCCCN1C(Nc2ccccc2)=NC[C@@H]1C,-68%
14,COc1cc(/C=N/NC(=O)c2cc(C)n(-c3ccc(F)cc3)c2C)cc(OC)c1O,-13.4%
15,Clc1ccc(-c2ccc(/C=N/Nc3nncc(-c4ccccc4)n3)o2)cc1,20.8%
16,CCO[C@H]1OC(C(=O)N2CCN(Cc3ccc4c(c3)OCO4)CC2)=C[C@@H](C2CCCCC2)[C@@H]1CCCO,-55.5%
17,COc1ccc(Br)cc1C(=O)Nc1ccccc1-c1ccccc1,-2.5%
18,CCOC(=O)c1ccc(NC(=O)CN2CCN(c3ccccc3)CC2)cc1,5.34%
19,Cc1ccc(S(=O)(=O)N2CCC(Oc3ccc(-n4cnnn4)cc3)CC2)cc1,0.934%
20,c1ccc(-c2oc3ncnc(NCCCn4ccnc4)c3c2-c2ccccc2)cc1,-69.9%
21,CC(=O)c1ccc(S(=O)c2ccccc2)cc1 (stereo not shown),-3.38%
22,COC(=O)c1c(NC(=S)Nc2ccc(F)cc2[N+](=O)[O-])sc2c1CCCCC2,4.46%
